GIRK2 activator – Activates human GIRK2-containing potassium channels; 34,000 tested, under 10 active; HEK293 GIRK2/NPY4 cells, thallium flux fluorescence; activation (% efficacy), % for hits at 37.5 µM; P48051;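 active means primary screen hit, no activity in plain HEK293 cells, and in GIRK2-only cells above 5% efficacy rising with concentration; inactive means the rest, including fluorescent compounds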;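 further: efficacy is normalized control-subtracted fluorescence 15 s after thallium addition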
Target sequence (P48051 whole entry, looked up): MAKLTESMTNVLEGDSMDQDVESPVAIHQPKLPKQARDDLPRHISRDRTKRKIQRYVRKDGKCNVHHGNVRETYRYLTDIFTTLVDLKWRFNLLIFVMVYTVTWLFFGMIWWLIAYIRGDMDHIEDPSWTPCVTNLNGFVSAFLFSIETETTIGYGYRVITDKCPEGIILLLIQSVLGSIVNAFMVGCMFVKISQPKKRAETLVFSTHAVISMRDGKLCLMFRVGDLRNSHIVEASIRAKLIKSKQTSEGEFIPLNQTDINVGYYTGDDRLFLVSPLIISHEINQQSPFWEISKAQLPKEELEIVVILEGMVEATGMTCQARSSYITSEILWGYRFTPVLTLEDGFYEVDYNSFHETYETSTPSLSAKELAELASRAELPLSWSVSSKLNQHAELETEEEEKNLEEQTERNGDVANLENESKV
AMPAR-TARP mod – modulates AMPAR-stargazin complexes; 3.5% of 40,000 active; O88602+P19491; calls only at 30 µM; HEK293 GluA2+stargazin, membrane potential dye (FDSS), glutamate EC50; hits were called plate by plate, in both directions;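 active means any of four per-well response measures lying three or more SD from its plate-wide compound average, in either direction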
Calls only; - = inactive; . = no result shown; + = active, no number; ! = not active in a repeat. This excerpt belongs to a sample that is enriched for hits.

SMILES	GIRK2 activator	AMPAR-TARP mod
Cn1ccnc1N1CCN(C(=O)c2ccc3c(c2)OCO3)CC1	-	-
CCOC(=O)c1c(C)c(C(=O)NCc2ccco2)c(C)n1CC	-	+
CSc1nn(CC(=O)Nc2c(C)cccc2C)c(N)c1S(C)(=O)=O	-	+
CC(C)(C)c1cc(NC(=O)CCSc2ccccc2)n(CCO)n1	-	+
O=C(NCC1CCN(c2ccccn2)CC1)Nc1cccc(C(F)(F)F)c1	.	-
Cc1cc(C)n(-c2nc3c(c(=O)n2CC(=O)N(C)c2ccccc2)CCC3)n1	-	-
COc1cccc(NC(=O)Cn2cc(OC)c(=O)cc2CSc2ccc(Cl)cc2)c1	-	-
Cc1nnc(NC(=O)c2nn(-c3ccc(F)cc3)cc2OCc2ccccc2)s1	-	-
Cc1ccc(S(=O)(=O)/C(C#N)=C/N2CCN(Cc3ccc4c(c3)OCO4)CC2)cc1C	-	-
CCN1CCN(CC(O)COc2c(OC)cccc2OC)CC1 (stereo not drawn)	-	-
CC(C)NC(=O)C(=O)NCC1CCN(C)CC1	-	-
NC(=O)c1ccsc1NC(=O)C1CCCCC1	-	-
O=C(NCC1(c2ccccc2)CCOCC1)c1ccc2c(c1)OCO2	-	.
CCOc1ccc(C(=O)NCCC(O)c2ccccc2)cc1 (stereo not drawn)	-	-
O=C(Cn1c(=O)c(CNc2ccccc2)cc2cc3c(cc21)OCCO3)Nc1ccc2c(c1)OCCO2	-	-
O=C(Nc1ccc2c(c1)N(C(=O)C1CCCC1)CC2)c1ccc(C(F)(F)F)cc1	.	-
COc1ccc(C(CNC(=O)c2cccc([N+](=O)[O-])c2C)N2CCOCC2)cc1 (stereo not drawn)	.	+
CCOC(=O)N1CCN(C(=O)CSc2ccnc3c2c(=O)n(C)c(=O)n3C)CC1	.	+
COCCn1c(-n2nc(C)c(C)c2C)nc2c1c(=O)n(CCc1ccccc1)c(=O)n2C	.	-
O=C(CC(Sc1n[nH]c(-c2ccccc2)n1)c1ccccc1)NCCc1ccccc1 (stereo not drawn)	.	-
O=C(CCCn1c(=S)[nH]c2ccccc2c1=O)N1CC=C(c2ccccc2)CC1	-	-
COCCNc1oc(-c2ccc(C)cc2)nc1S(=O)(=O)c1ccccc1	-	-
CN1CCc2c(sc(NC(=O)c3ccc(Cl)cc3)c2-c2nc3ccccc3s2)C1	.	-
Cc1nnc(CNC(=O)C(=O)NC2CC2)o1	-	-
Cc1cc(C)n(-c2cc(C(C)C)nc3c(-c4ccccc4)c(C)nn23)n1	-	+
SMILES	GIRK2 activator	AMPAR-TARP mod
COc1cc(N2CCN(C(=O)c3cnccn3)CC2)nc(C)n1	-	-
CCN1CCN(c2nc3c(c(=O)[nH]c(=O)n3C)n2CC(O)COc2ccc(Cl)cc2)CC1 (stereo not drawn)	.	+
Cc1ccc(OCC(=O)NCC(c2cccc3ccccc23)N2CCOCC2)cc1 (stereo not drawn)	-	-
COc1ccc(S(=O)(=O)N2CCN(Cc3nnnn3-c3ccc(C)cc3)CC2)cc1C	-	+
CCn1ccc(C(=O)Nc2sc3c(c2-c2nc4ccccc4s2)CCN(C)C3)n1	.	+
CCCOC(=O)c1cc2cc(Br)cc(OC)c2oc1=O	-	+
CCOC(=O)C1=C(C)Nc2ncnn2C1c1cccc(Cl)c1Cl (stereo not drawn)	.	-
COc1ccccc1N1CCN(CCN2C(=O)c3ccccc3C2=O)CC1	.	-
CCOc1ccccc1C(=O)N1CCN(c2ncnc3c2nnn3-c2ccc(F)cc2)CC1	-	-
CN(C)CCNC(=O)C(=O)NCCC(O)c1ccco1 (stereo not drawn)	-	-
CN1CCOc2ccc(NS(=O)(=O)c3ccccc3)cc2C1=O	.	+
Nc1nc(SCC(=O)Nc2ccccc2)ncc1S(=O)(=O)c1ccc(Cl)s1	-	+
O=C(CN1C(=O)c2ccccc2S1(=O)=O)NC1CCCCCC1	-	-
CN(C)c1ccc(-c2oc3ccccc3c(=O)c2O)cc1	.	+
Cc1c(NC(=S)NC(=O)c2ccccc2Cl)c(=O)n(-c2ccccc2)n1C	-	-
O=C(Cc1cc(-c2ccc3c(c2)OCCO3)on1)NCc1ccccc1	-	+
Brc1ccc2c3c(ccc2c1)OCN(c1ccccc1)C3	.	-
Cc1cc(-c2nnc(NC(=O)C3CCN(S(=O)(=O)c4ccc(F)cc4)CC3)o2)n(C)n1	-	-
CCOc1ccccc1NC(=O)N1CCN(Cc2nc(-c3cccs3)cs2)CC1	-	-
Cc1cccc(C)c1N1CCN(C(=O)c2ccc3c(c2)OCO3)CC1	.	+
COC(=O)c1sccc1S(=O)(=O)N(CC(=O)Nc1ccccc1OC)c1ccc(Cl)cc1	.	+
CCOC(=O)c1scc(-c2ccc(C)cc2)c1S(=O)(=O)N1CCN(c2ccccn2)CC1	-	+
Cc1cccc(NC(=O)CC2CCCCN2S(=O)(=O)c2cccs2)c1C (stereo not drawn)	-	+
CC(=O)c1ccc(NC(=O)CSc2ncc(S(=O)(=O)c3ccc(Cl)s3)c(N)n2)cc1	-	-
COc1cc2nc(SCc3ccc(C)cc3)n3nc(C)nc3c2cc1OC	-	.
SMILES	GIRK2 activator	AMPAR-TARP mod
O=C(C1CCN(c2ccc(-c3ccc(Cl)cc3)nn2)CC1)N1CCOCC1	-	-
O=C(NCc1cccc2ccccc12)NCC1CCN(C(=O)COc2ccccc2)CC1	-	+
COc1ccc(CCC(=O)N2CCN(c3nccn3-c3cccc(Cl)c3)CC2)cc1	-	-
Nc1sc(SCC(=O)NCc2ccc(F)cc2)nc1-c1ccccc1	-	+
COCCn1c(=NC(=O)c2ccno2)sc2cc(F)cc(F)c21	-	+
CC(=O)Nc1ccc(S(=O)(=O)NCCN2CCOC(c3ccccc3)C2)cc1 (stereo not drawn)	-	.
Cc1ccc(S(=O)(=O)N2CCCCC2CC(=O)NC2CCCCC2)cc1 (stereo not drawn)	.	-
CSc1ccccc1C(=O)N(CCc1ccccc1)Cc1ccccn1	-	-
CCCc1c(C(=O)NC2CCCCC2)nnn1-c1ccccc1	-	+
Cc1cc(C)cc(NC(=O)Cc2csc(Nc3ccc(S(C)(=O)=O)cc3)n2)c1	-	-
CCc1ccc(S(=O)(=O)Nc2ccc3c(c2)N(C(=O)C2CCCC2)CC3)s1	-	-
COc1ccc(OCC(O)Cn2c(N3CCN(C)CC3)nc3c2c(=O)n(C)c(=O)n3C)cc1 (stereo not drawn)	.	+
COc1ccc(-n2nnc3c(N4CCN(C(=O)c5cc(=O)c6ccccc6o5)CC4)ncnc32)cc1	.	-
CCc1nccn1-c1cc(C)nc2c(-c3ccccc3Cl)c(C)nn12	-	-
COc1ccc(NS(=O)(=O)c2c(C)cc(C)c(N(C)S(C)(=O)=O)c2C)cc1	-	+
CC(C)S(=O)(=O)c1ccc(CC(=O)N2CCC(c3cccs3)CC2)cc1	-	-
Cc1ccnc(SC2CC(=O)N(c3ccc(-c4ccccc4)cc3)C2=O)n1 (stereo not drawn)	.	-
O=C(Cn1cccc(-c2nc(-c3ccc(Cl)cc3)no2)c1=O)N1CCCc2ccccc21	-	-
COC(=O)c1ccsc1NC(=O)C1CN(C(=O)c2cnccn2)C1	-	-
COc1ccc(OC)c(NC(=O)CSc2ncc(-c3cccc(Cl)c3)o2)c1	-	.
Cc1cc(C)n(-c2cc(N3CCCC(C(=O)NCc4ccc5c(c4)OCO5)C3)ncn2)n1 (stereo not drawn)	-	-

Compound activity from PubChem BioAssay.
